Assay outcomes as filed in PubChem BioAssay.
Hits are enriched below; roughly 8.7% of the tested compounds scored in any of these assays.
12-LOX inh: inhibitors of human 12S-lipoxygenase ALOX12; P18054; purified 12hLO, xylenol orange hydroperoxide absorbance; Potency, µM (series often up to 108 µM), without a hit: top-dose activity change, negative = inhibition, actives largely listed as inhibitors; 580,000 compounds, 1.1% hits; AID 1671190; further: on the % scale 0 is the no-effect control and ±100 the full control effect
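Hydroperoxide product was detected by ferrous iron/xylenol orange as the 573 to 405 nm absorbance ratio. Arachidonic acid at 40 uM (final) was turned over for 30 min at room temperature by 150 nM human 12hLO, pH 7.0 Hepes buffer, after 15 min compound preincubation.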
G9a block: blocks human histone lysine methyltransferase G9a; 350,000 compounds, 8.8% hits; G9a H3K9 monomethylation, AlphaScreen, 2 h; AID 504332; Potency, µM (doses to about 102 µM), without a hit: top-dose activity, negative = inhibition, most hits filed as inhibitors; further: on the % scale 0 is the no-effect control and ±100 the full control effect; nearly all actives have a fitted effect of over 75% in size
Target sequence (Q96KQ7 913-1193 limits assumed): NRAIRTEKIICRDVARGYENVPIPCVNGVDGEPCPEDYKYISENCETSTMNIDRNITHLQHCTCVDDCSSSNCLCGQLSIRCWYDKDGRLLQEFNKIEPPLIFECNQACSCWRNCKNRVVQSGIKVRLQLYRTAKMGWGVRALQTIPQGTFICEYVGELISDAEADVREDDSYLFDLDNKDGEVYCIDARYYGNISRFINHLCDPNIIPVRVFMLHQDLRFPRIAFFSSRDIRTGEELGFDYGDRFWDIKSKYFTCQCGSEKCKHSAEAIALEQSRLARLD
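Methyltransferase reactions run at room temperature for 2 h (20 nM enzyme, 500 nM biotin-H3K9 peptide, 20 uM SAM) after a 15 min compound preincubation; product detected by AlphaScreen beads and anti-H3K9me1 antibody.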
JMJD2A Tudor: JMJD2A Tudor domain (human) inhibition. O75164. AlphaScreen JMJD2A-Tudor / H3K4me3 peptide binding. Potency, µM (doses to about 114 µM), inactives show top-dose activity change, negative = inhibition, hits mostly inhibitors. 390,000 compounds, 4.4% hits. AID 504339; further: on the % scale 0 is the no-effect control and ±100 the full control effect; nearly all actives have a fitted effect of over 50% in size
Sfp PPTase inh: Sfp phosphopantetheinyl transferase inhibition; Biochemical Sfp PPTase activity, qHTS; Q9F4F7; 310,000 compounds, 3.5% hits; Potency, µM, without a hit: largest response in the series, negative = inhibition, usual class: inhibitors;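 further: the enzyme is Sfp with the accession as filed and its product quenches rhodamine fluorescence; 0% = enzyme reaction without inhibitor and -100% = no enzyme wells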
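Step 1, compound plus 15 nM Sfp-PPTase, 15 min, room temperature. Step 2, add rhodamine-CoA (5 uM) and BHQ-2-YbbR (12.5 uM). Step 3, read 525/598 nm fluorescence at 0 and 30 min.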
HP1b chromo inh: blocks HP1-beta chromodomain binding to methylated histone tails; P83916; AlphaScreen HP1-beta / biotin-H3K9me3 peptide binding; Potency, µM (highest dose often 114 µM), for inactives: at the top dose activity change, negative = inhibition, actives largely listed as inhibitors; 390,000 compounds, 0.56% hits; AID 540317; further: nearly all actives have a fitted effect of over 70% in size
Target sequence (P83916 whole entry, looked up): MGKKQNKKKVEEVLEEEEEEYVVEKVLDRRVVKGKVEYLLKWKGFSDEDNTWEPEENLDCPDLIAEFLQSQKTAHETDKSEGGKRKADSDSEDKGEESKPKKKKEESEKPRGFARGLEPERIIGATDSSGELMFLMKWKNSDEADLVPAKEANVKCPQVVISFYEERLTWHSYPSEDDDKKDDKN
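Compound inhibition of the preformed complex between 50 nM HP1-beta and 50 nM biotinylated H3K9me3 peptide was read by AlphaScreen. Buffer was PBS pH 7.4 with 0.01% Tween-20. Incubations ran 30 min at room temperature, with 10 ug/mL donor/acceptor beads.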
BAZ2B block: BAZ2B (human) inhibition | Q9UIF8 | AlphaScreen BAZ2B-H3K14Ac peptide displacement | Potency, µM (top dose mostly 114 µM), without a hit: at the highest dose activity change, negative = inhibition, usual class: inhibitors | 360,000 compounds, 4.4% hits; further: on the % scale 0 is the no-effect control and ±100 the full control effect; nearly all actives have a fitted effect of over 60% in size
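AlphaScreen displacement: compounds (up to 110uM) incubated 30 min at room temperature with a preformed 50 nM BAZ2B/50 nM biotinylated H3K14Ac peptide complex in PBS pH 7.4 with Tween-20. Donor and acceptor beads at 10 ug/mL final added, 20 min light-protected before reading.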
* = called active by the depositor; u = inconclusive; x = not tested or not shown; ! = a repeat was not active; [ ] = another dose, or the depositor's remark. The call rests on the fitted dose curve; in most records, active means well fitted curve in the direction sought with a large enough effect; inconclusive means small, poorly fitted or top-dose-only effect, or another doubt; inactive means no such curve, though single readings can be large; an effect the other way counts as inactive or inconclusive. Potency means the concentration at half of the fitted maximal effect.

SMILES	12-LOX inh	G9a block	JMJD2A Tudor	Sfp PPTase inh	HP1b chromo inh	BAZ2B block
S=c1[nH]nc(-c2ccco2)n1-c1cccc2ccccc12	u	u	40µM*	-15%	13%	-6%
O=c1cccc2n1CC1CC2CN(Cc2c(F)cccc2Cl)C1 (stereo not given)	u	45µM*	56µM*	12%	13%	u
CC(C)N(Cc1ccccc1)C(=O)CCS(=O)(=O)c1ccc2c(c1)oc(=O)n2C	11%	71µM*	-4%	4%	51%	-19%
Cc1o[nH]c(=O)c1C[C@@H](N)C(=O)O	243%	x	u	79µM*!	12%	x
Cc1cc(/C=C2/C(=O)NC(=O)N(Cc3ccco3)C2=O)c(C)n1-c1ccccc1	u	10µM*	50µM*	-22%	71µM*	u
C1COC(CNC2CNC2)C1 (stereo not given)	52%[365 µM]	x	x	x	x	x
Cc1nc(-c2ccc(N(C)C)cc2)cc([C@H]2CN3CC[C@H]2C[C@@H]3CNC(=O)c2ccccc2)n1	29%	x	x	x	x	x
O=[N+]([O-])c1cc([N+](=O)[O-])c2ccccc2c1	-13%[57.4 µM]	x	x	x	x	x
CCOC(=O)CNC(=S)N1CC2C[C@@H](C1)Cn1c2cccc1=O	4%	-1%	1%	10%	27%	1%
CCCNC(=O)N1[C@H]2CC[C@@H]1c1cnc(-c3ccccc3)nc1C2	31%	x	x	x	x	x
CN(C)c1ccc(/C=C/c2cc[n+](C)c3ccccc23)cc1	u	u	22µM*	56µM*	45µM*	79µM*
CC1CC(OP(O)(=S)c2ccc(N(C)C)cc2NC(=O)c2cccs2)CC(C)(C)C1 (stereo not given)	1%	4µM*	56µM*	10µM*	u	50µM*
Cc1cccc(CSc2nc3c(cc2C#N)CN(C)CC3)c1	-5%	u	-24%	-21%	19%	-1%
O=C(COC(=O)C(O)(c1ccccc1)c1ccccc1)c1c[nH]c2ccccc12	-25%	x	x	x	x	x
COc1ccc2c(c1)[nH]c1c(C)nccc12	-16%	13µM*!	-21%	16%	60%	u
CCCc1nc2ccccc2c(=O)n1-c1ccc(OC)cc1	-3%	16%[2.33 µM]	-4%	8%	20%	-4%
Cn1c(CN2CCC(C#N)(c3ccccc3)CC2)nnc1C1CC(N)C1 (stereo not given)	44%	x	x	x	x	x
Cc1cc(C)n(-c2ccc(NN=C(C#N)C#N)cc2)n1	u	x	u	u	2%	32µM*
CCCNC(=O)c1cn(Cc2ccccc2)c2ccccc12	-26%	x	x	x	x	x
CNCc1cn(C[C@H]2C[C@@H]3CCN2C[C@@H]3C(=O)NC2CCCCC2)nn1	-3%[176 µM]	x	x	x	x	x
COc1cc(/C=C/[N+](=O)[O-])ccc1O	349%	6.3µM*	u	u	u	45µM*
CC(=O)NC(Cc1ccc(N(CCCl)CCCl)cc1)C(=O)NC(CC(C)C)C(=O)O (stereo not given)	-18%	50µM*	-27%	u	15%	u
COc1cc(C(=O)Nc2ccc(Br)cc2C(=O)c2ccccc2Cl)cc(OC)c1OC	17%	-7%[59 µM]	-20%	7%	11%	2%
CC(C)c1ccc(N2C(=O)NC(=O)/C(=C\C=C\c3ccco3)C2=O)cc1	10µM*	u	u	-18%	1%	-27%
C[C@H](N)Cc1cccc(C(F)(F)F)c1	x	30µM*	x	x	x	x
CP(=O)(Nc1ccc(Cl)cc1)c1nc2c(s1)CCCC2 (stereo not given)	9%	40µM*	-14%	3%	33%	-19%
CC(CNC1CC1)c1ccccc1 (stereo not given)	-7%	x	x	x	x	x
Cc1ccc(-n2c(O)c(/C=N/NC(=O)c3ccncc3)c(=O)[nH]c2=O)cc1C	9%	u	56µM*	13%	51%	50µM*
